Hit rate of the full screen: of about 190,000 compounds, about 810 (0.43%) were called active. The entries come from a sample that favours actives as a whole. Unmarked numbers belong to inactive results. Rule as the data show it: active = inhibition above about 50%; inactive = the rest.
What follows are molecules tested against Mannose-6-phosphate isomerase (Homo sapiens) (UniProt P34949) (assay: inhibitors of human PMI, primary screen, biochemical, fluorescence intensity, coupled assay (AID 1209;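 also: plate controls were DMSO vehicle for no effect and wells lacking substrate for full effect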)). Conditions: purified PMI enzyme, at 20 µM, active compounds read high.
Mannose-6-phosphate isomerase (Homo sapiens), sequence (P34949 whole entry, looked up): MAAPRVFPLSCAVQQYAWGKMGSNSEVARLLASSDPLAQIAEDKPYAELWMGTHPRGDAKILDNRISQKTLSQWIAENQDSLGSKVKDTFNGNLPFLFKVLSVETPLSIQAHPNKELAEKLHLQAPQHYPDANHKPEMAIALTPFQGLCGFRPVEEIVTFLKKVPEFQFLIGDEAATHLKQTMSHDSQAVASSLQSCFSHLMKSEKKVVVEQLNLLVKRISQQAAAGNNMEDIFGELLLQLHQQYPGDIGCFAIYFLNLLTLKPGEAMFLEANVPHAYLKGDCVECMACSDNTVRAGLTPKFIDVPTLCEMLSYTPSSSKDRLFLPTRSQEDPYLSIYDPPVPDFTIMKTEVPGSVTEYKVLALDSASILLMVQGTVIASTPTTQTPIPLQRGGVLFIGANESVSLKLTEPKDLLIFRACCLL

| Compound | inhibition |
| --- | --- |
| O=C(Nc1cccc(S(=O)(=O)Nc2ccc(Cl)cc2)c1)c1ccc(Cl)nc1 | 15.9% |
| CCCCN(C(=O)Cn1nnc2ccccc21)C(C(=O)NCc1ccco1)c1ccncc1 (stereo unspecified) | -0.5% |
| CCc1ccc(S(=O)(=O)/N=C2/C=C(Sc3ncn[nH]3)C(=O)c3ccccc32)cc1 | 98.8% (active) |
| O=c1/c(=C/c2ccccn2)sc2nc3ccccc3n12 | -21.7% |
| CCC(C)CCCCNC1=NCCS1 (stereo unspecified) | -16.3% |
| CN(C)S(=O)(=O)c1cccc(NC(=S)Nc2ccc3cn[nH]c3c2)c1 | 44.4% |
| Cc1nc(SC(C(=O)c2ccccc2)c2ccccc2)n[nH]1 (stereo unspecified) | 2% |
| COc1ccc(Nc2cc(C)nc3ccccc23)cc1 | 16% |
| COc1ccc(N=Cc2c(O)ccc3ccccc23)cc1 | 37% |
| S=C(N/N=C/c1ccccc1Cl)Nc1ccccc1 | 12.3% |
| Fc1ccc(F)c(C2=NNC(=Nc3ccccc3F)SC2)c1 | 22.5% |
| O=C(c1ccc(OCC2CCCO2)cc1)N1CCc2ccccc2C1 (stereo unspecified) | 2.4% |
| COc1cc(CNc2ccc(N3CCCC3)cc2)cc(Cl)c1OC | 76.9% (active) |
| COc1ccccc1N1CSC2=C(C#N)C(c3ccc(SC)cc3)CC(=O)N2C1 (stereo unspecified) | -29.2% |
| O=[N+]([O-])c1cc(/C=N/n2c(-c3ccncc3)n[nH]c2=S)ccc1Cl | 2.2% |
| Cc1ccc(-n2c(SCC(=O)N(C)C3CCS(=O)(=O)C3)nc3ccccc3c2=O)cc1 (stereo unspecified) | -4.5% |
| CSc1nc(=NC(C)=O)ss1 | 54.4% (active) |
| O=c1ccc2cc3c([nH]c4ccc(Br)cc43)oc-2c1O | 70.2% (active) |
| O=C1Nc2ccc([N+](=O)[O-])cc2C1=Nc1cccc(CO)c1 | 56.8% (active) |
| Cc1c(Br)c([N+](=O)[O-])nn1CC(=O)NCc1ccccc1 | 1.2% |
| NC1=Nc2cccc3cccc1c23 | 12.8% |
| CC(C)(C)NC(=O)COc1ccc(CNc2ncn[nH]2)cc1 | 6.1% |
| Oc1ccc(-c2nc(-c3ccc(O)c(O)c3)cs2)cc1 | 54.3% (active) |
| CCOC(=O)c1nnc(-c2ccccc2)nc1Oc1ccc(Cl)cc1 | 2.2% |

| Compound | inhibition |
| --- | --- |
| CCOC(=O)CC1C(=O)NCCN1C(=O)c1ccc(F)cc1F (stereo unspecified) | -8.1% |
| O=C(OC1CCOC1=O)c1cc(-c2ccccc2)nc2ccccc12 (stereo unspecified) | 8.9% |
| Cc1[nH]c(=S)[nH]c(=O)c1CCCO | 12.6% |
| Nc1nnc(-c2ccncc2)s1 | 13.4% |
| O=c1nc(-c2ccccc2)c2ccccc2[nH]1 | 10.3% |
| CCN(CC)C(=O)c1cn(C)c(=O)c2cc(OC)c(OC)cc12 | 12.6% |
| O=[N+]([O-])c1ccc(Sc2n[nH]c(-c3ccccc3)n2)nc1 | 16.5% |
| O=C(Nc1ccc(N2CCN(c3ccccc3)CC2)c(F)c1)C1CC1 | -5.7% |
| CC1CN(S(=O)(=O)c2cccs2)CC(C)O1 (stereo unspecified) | -2.4% |
| O=C(CSc1nnnn1-c1ccccc1)N1CCc2ccccc2C1 | 4% |
| CO[C@H]1C=CO[C@@]2(C)Oc3c(C)c(O)c4c(O)c(c(C=NN5CCN(C)CC5)c(O)c4c3C2=O)NC(=O)C(C)=CC=C[C@H](C)[C@H](O)[C@@H](C)[C@@H](O)[C@@H](C)[C@H](OC(C)=O)[C@@H]1C | 7% |
| CCOC(=O)c1sc(NC(=O)CSc2n[nH]c(-c3ccccc3)n2)c(C#N)c1C | 51.7% (active) |
| Cc1[nH]n(-c2ccccc2)c(=S)c1C=NCCCN=Cc1c(C)[nH]n(-c2ccccc2)c1=S | -3.9% |
| Clc1nssc1=Nc1ccc(Br)cc1 | 81.6% (active) |
| CC(C)NC(=O)COc1nncc2ccccc12 | 15.9% |
| COc1cccc(C=Nc2cc(C)on2)c1O | 13.5% |
| Cc1ccc(N2C(=O)[C@@H]3[C@H](C2=O)C2c4ccccc4C=CN2[C@@H]3C(=O)c2ccco2)c(C)c1 (stereo partly specified) | -31.4% |
| C=CCn1c(NC(=O)c2ccco2)c(S(=O)(=O)c2ccccc2)c2nc3ccccc3nc21 | 7.1% |
| CCc1ccccc1NC(=O)c1cc(C2CC2)on1 | -4.9% |
| OCCC1CN(Cc2cnc(-c3cccc4ccccc34)nc2)CCN1C1CCCCC1 (stereo unspecified) | 13.3% |
| Brc1ccc(-c2nnc3sc(CN4CCC5(CC4)OCCO5)cn23)cc1 | 7.3% |
| CCC(CC)c1nc(C#N)c(NCc2ccccc2)o1 | 5.4% |
| CCCCCn1c(SCC(=O)OC)nc2c1c(=O)[nH]c(=O)n2C | 0.2% |
| CCOC(=O)c1sc(N(C)C(C)=O)nc1C | -2.3% |

| Compound | inhibition |
| --- | --- |
| CCOC(=O)NC1(NC(C)C)Oc2ccccc2O1 | 12.2% |
| Cc1cccc(OC(=O)c2cncc(Br)c2)c1 | -2.9% |
| O=C(Cn1cc2c(n1)CCCC2)NCC1CCCO1 (stereo unspecified) | 3.4% |
| Cc1sc(NC(=O)CCl)c(C(=O)c2ccccc2)c1C | 23.2% |
| COc1cccc(C2C(C(=O)Nc3nc4ccccc4s3)=C(C)NC3=C2C(=O)CC(C)(C)C3)c1OC (stereo unspecified) | -10.5% |
| CC(C)=C1SC(N2CCN(c3ccc(Cl)cc3)CC2)=NC1=O | 0.9% |
| O=S1(=O)CCN2C(c3cccc4ccccc34)=CSC2=N1 | 2.1% |
| CN(C)/C=C1/Oc2c(ccc3ccccc23)C1=O | 21.5% |
| COc1cccc(-n2c(SCC(N)=O)nc3ccccc3c2=O)c1 | 2.2% |
| COc1cc(/C=C2\CC/C(=C\c3cc(OC)c(O)c(OC)c3)C2=O)cc(OC)c1O | 59.3% (active) |
| Nc1cc2nsnc2cc1Br | 61% (active) |
| Cc1nn(C(C)CC(=O)O)c(C)c1Br (stereo unspecified) | -0.1% |
| CC1=Nn2c(nnc2-c2n[nH]c3c2CCC3)SC1 | 3.5% |
| CC(=O)c1cc2c(=O)c3cc(C)ccc3oc2nc1C | 3.2% |
| CC(C)OC(=O)c1cccc(C(=O)Oc2ccccc2)n1 | -3.1% |
| COCCN(CC(=O)NCC1CCCO1)C(=O)CCC(=O)Nc1cc(C)ccn1 (stereo unspecified) | -12.3% |
| Cc1cccc(/C(N)=N/OC(=O)c2ccc(Br)o2)c1 | 12.6% |
| CCOC(=O)c1nn(-c2ccc(C)cc2)c(=O)c2c(N)scc12 | 39.4% |
| CCN(C(=S)Nc1ccc(Oc2ccccc2)cc1)c1ccccc1 | 3.3% |
| Cc1cccc2cc(C#N)c(SCc3nnc(-c4ccccc4[N+](=O)[O-])o3)nc12 | 11.1% |
| CCOC(=O)N1CCN(Cc2cc(Cl)c3cccnc3c2O)CC1 | 54.9% (active) |
| CCn1nc(CC(=O)Nc2nnc(CC(=O)N3CCOCC3)s2)c2ccccc2c1=O | 5.5% |
| CC(Sc1nncn1C)C(=O)Nc1nnc(-c2ccccc2)s1 (stereo unspecified) | 8.5% |
| Nc1cc(-c2ccncc2)c[nH]c1=O | 50.4% (active) |

| Compound | inhibition |
| --- | --- |
| COc1ccccc1NS(=O)(=O)c1cc(NC(=O)C2CC2)ccc1N1CCOCC1 | 15% |
| O=C(O)[C@@H]1CSC2(CCSC2)N1 (stereo partly specified) | -0.6% |
| Cc1ccc(S(=O)(=O)/N=C(/c2ccc(F)cc2)N2CCCC2)cc1 | 7.2% |
| Oc1ccc(C=Nc2cccc3ncccc23)c(O)c1 | 46.8% |
| CC(C)(C)Cc1nnc(NC(=O)Cc2ccc([N+](=O)[O-])cc2)s1 | -4.5% |
| CCSc1c(-c2ccccc2)nc2c(C)cccc2c1C(=O)O | 4.5% |
| N#Cc1ccccc1-n1c(N)c(C(=O)N2CCCC2)sc1=S | 71% (active) |
| O=C(NCc1ccc2c(c1)OCO2)c1cc(-c2ccccc2)on1 | 15.7% |
| CCC(C)(C)n1nnnc1C(c1cc2cc(C)ccc2[nH]c1=O)N1CCCc2ccccc21 (stereo unspecified) | 44.4% |
| CCN1CCc2c(C#N)c(NCc3ccccc3)nc(N(CC)CC)c2C1 | 3% |
| CCC(=O)OCCNc1cc(Sc2nccn2C)c2nonc2c1[N+](=O)[O-] | 20.4% |
| O=C(CCNc1ccc(F)cc1)c1cccc([N+](=O)[O-])c1 | 47.5% |
| CN(C)C(=S)Nn1c(-c2ccccc2)nc2ccccc2c1=O | 4.8% |
| O=C(CN1C(=O)NC2(CCc3ccccc3C2)C1=O)Nc1ccc(Cl)cc1F (stereo unspecified) | 8.5% |
| CC1(C#CC[N+]2(C)CCCCC2)CCC2C(O1)c1ccccc1OC2(C)C (stereo unspecified) | 105% (active) |
| CC(C)CCCNc1nc(N2CCOCC2)nc(N2CCOCC2)n1 | 3.3% |
| CN1C(=O)C(Cl)(Cl)C(=O)c2ccccc21 | 77.4% (active) |
| COc1ccccc1NS(=O)(=O)c1cccc(C(=O)NN=C2CCCCCC2)c1 | -1.7% |
| O=C1CCCN2N=C(SCC(=O)Nc3nccs3)SC2=N1 | -3.6% |
| Cc1ccc(/C=C(/C#N)C(=O)NC(=O)Oc2ccccc2)cc1 | 4.9% |
| O=C(Cn1cncn1)NCCCc1ccccc1 | 4.2% |
| Cc1ccc(NS(=O)(=O)c2cc(NC(=O)c3ccc4c(c3)NC(=O)CS4)ccc2C)c(C)c1 | 41.1% |
| CN1CCN(c2ccc(NC(=O)c3ccc(-c4ccc(Br)cc4)o3)cc2)CC1 | -0.8% |
| Cc1ccccc1-c1cc(C(=O)Nc2sc(C(=O)OC(C)C)c(C)c2C#N)c2ccccc2n1 | 61.2% (active) |
